# Results published in PubChem BioAssay (EPA / NIEHS).
# Where “and” joins values, the source holds several entries; their conditions need not be identical. Equal values may be shown once. Inconclusive results are not listed. The source holds several records for some structures; these can differ, active in one and inactive in another. Calls of active or inactive are those of the source. Rule for the calls: active = hit-call score of the fitted dose curve at least 0.9, where 1 is the maximum; inconclusive = response in the unintended direction; inactive = score below 0.9.
# Test system: not listed separately
# Assay: TOX21_p53_BLA_p2_viability: Viability Assessment in the Tox21 HCT-116 p53 Agonism Beta-lactamase Assay, Phase 2 (AID 2283591);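 note: actives lower the ATP signal meaning cytotoxicity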
# Procedure, shortened: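 HCT-116 p53-bla cells (4000/well) rested 5 h at 37C, then received compounds in DMSO (217-fold dilution) for 16 h at 37C, 5% CO2. After the CCF4 read, CellTiter-Glo was added; ATP luminescence was read after 30 min at room temperature.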
Compound,outcome,AC50
CCOP(=O)(NC(C)C)Oc1ccc(SC)c(C)c1 (stereo not drawn),inactive,
COc1cc(OC)nc(Sc2cccc(Cl)c2C(=O)O)n1,inactive,
CCOP(=S)(OCC)Oc1ccc2c(C)c(Cl)c(=O)oc2c1,inactive,
CC(=NC#N)N(C)Cc1ccc(Cl)nc1,inactive,
CN(C)NC(=O)CCC(=O)O,inactive,
FC(F)C(F)(F)OCC(Cn1cncn1)c1ccc(Cl)cc1Cl (stereo not drawn),inactive,
CCc1cccc(C)c1N(C(=O)CCl)C(C)COC (stereo not drawn),inactive,
COP(=O)(OC)C(O)C(Cl)(Cl)Cl (stereo not drawn),inactive,
CC(C)=CC1C(C(=O)OCN2C(=O)C3=C(CCCC3)C2=O)C1(C)C (stereo not drawn),inactive,
CC(C)N(C(=O)SCC(Cl)=C(Cl)Cl)C(C)C,inactive,
CCCCOC(=O)c1ccccc1C(=O)O,inactive,
CCC(=O)Nc1ccc(Cl)c(Cl)c1,inactive,
COc1cccc(C(=O)NN(C(=O)c2cc(C)cc(C)c2)C(C)(C)C)c1C,inactive,
S=C1NCCN1,inactive,
CCOP(=S)(OCC)Oc1cc(C)nc(C(C)C)n1,inactive,
CCCCSP(=O)(SCCCC)SCCCC,inactive,
CCOP(=S)(OCC)SCCSCC,inactive,
C#CCC1=C(C)C(OC(=O)C2C(C=C(C)C)C2(C)C)CC1=O (stereo not drawn),,45.8 µM (active)

Compound,outcome,AC50
CCOC(=O)CC(SP(=O)(OC)OC)C(=O)OCC (stereo not drawn),inactive,
CON=C(C(=O)OC)c1ccccc1CON=C(C)c1cccc(C(F)(F)F)c1,inactive,
CCOP(=S)(OCC)Oc1ccc([N+](=O)[O-])cc1,inactive,
Cc1cc(C2CC2)nc(Nc2ccccc2)n1,,62.2 µM (active)
C[Si](Cn1cncn1)(c1ccc(F)cc1)c1ccc(F)cc1,inactive,23.1 µM (active)
CCC(CC)Nc1c([N+](=O)[O-])cc(C)c(C)c1[N+](=O)[O-],inactive,
O=c1ccc(=O)[nH][nH]1,inactive,
CCCSP(=O)(OCC)Oc1ccc(Br)cc1Cl (stereo not drawn),inactive,
CC1(C(=O)Nc2ccc(O)c(Cl)c2Cl)CCCCC1,inactive,
CNC(=O)ON=C(SC)C(=O)N(C)C,inactive,
Nc1nc(N)nc(NC2CC2)n1,inactive,
CSC1=N[C@@](C)(c2ccccc2)C(=O)N1Nc1ccccc1,inactive,
CC[C@H](C)[C@H]1O[C@]2(C=C[C@@H]1C)C[C@@H]1C[C@@H](C/C=C(\C)[C@@H](O[C@H]3C[C@H](OC)[C@@H](O[C@H]4C[C@H](OC)[C@@H](NC)[C@H](C)O4)[C@H](C)O3)[C@@H](C)/C=C/C=C3\CO[C@@H]4[C@H](O)C(C)=C[C@@H](C(=O)O1)[C@]34O)O2,,13.5 µM (active)
N#CSCSC#N,,54.8 µM (active) and 70.4 µM (active)
COP(=O)(NC(C)=O)SC (stereo not drawn),inactive,
CCCOCC(=Nc1ccc(Cl)cc1C(F)(F)F)n1ccnc1,,23.7 µM (active)
C#CC(C)(C)NC(=O)c1cc(Cl)cc(Cl)c1,inactive,

# Target: Cellular tumor antigen p53 (Homo sapiens) (UniProt P04637)
# Assay: TOX21_p53_BLA_p2_ratio: Tox21 HCT-116 p53 Agonism Beta-lactamase Assay, Ratio, Phase 2 (AID 2283592)
# Procedure, shortened: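 Readout: blue/green (460/530 nm) FRET emission ratio after 2 h CCF4-AM loading at room temperature, excitation 405 nm. HCT116 p53 bla cells, 16 h compound exposure at 37C, 5% CO2; agonist direction fitted against DMSO baseline.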
# Chain of Cellular tumor antigen p53 (Homo sapiens) (P04637 whole entry, looked up): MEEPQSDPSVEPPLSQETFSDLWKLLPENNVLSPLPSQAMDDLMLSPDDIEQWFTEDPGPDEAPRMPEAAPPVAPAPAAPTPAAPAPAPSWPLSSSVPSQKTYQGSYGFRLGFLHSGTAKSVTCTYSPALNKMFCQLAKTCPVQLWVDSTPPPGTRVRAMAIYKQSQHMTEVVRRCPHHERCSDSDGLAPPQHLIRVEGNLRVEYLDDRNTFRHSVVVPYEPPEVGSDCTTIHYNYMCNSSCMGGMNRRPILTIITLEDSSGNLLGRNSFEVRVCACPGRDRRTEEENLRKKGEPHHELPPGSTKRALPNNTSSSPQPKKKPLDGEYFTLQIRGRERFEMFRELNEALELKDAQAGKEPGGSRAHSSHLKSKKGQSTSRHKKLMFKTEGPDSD
Compound,outcome,AC50
CCOP(=O)(NC(C)C)Oc1ccc(SC)c(C)c1 (stereo not drawn),inactive,
COc1cc(OC)nc(Sc2cccc(Cl)c2C(=O)O)n1,inactive,
CCOP(=S)(OCC)Oc1ccc2c(C)c(Cl)c(=O)oc2c1,inactive,
CC(=NC#N)N(C)Cc1ccc(Cl)nc1,inactive,
CN(C)NC(=O)CCC(=O)O,inactive,
FC(F)C(F)(F)OCC(Cn1cncn1)c1ccc(Cl)cc1Cl (stereo not drawn),inactive,
CCc1cccc(C)c1N(C(=O)CCl)C(C)COC (stereo not drawn),inactive,
COP(=O)(OC)C(O)C(Cl)(Cl)Cl (stereo not drawn),inactive,
CC(C)=CC1C(C(=O)OCN2C(=O)C3=C(CCCC3)C2=O)C1(C)C (stereo not drawn),inactive,
CC(C)N(C(=O)SCC(Cl)=C(Cl)Cl)C(C)C,inactive,
CCCCOC(=O)c1ccccc1C(=O)O,inactive,
CCC(=O)Nc1ccc(Cl)c(Cl)c1,inactive,88 µM (active)
COc1cccc(C(=O)NN(C(=O)c2cc(C)cc(C)c2)C(C)(C)C)c1C,inactive,
S=C1NCCN1,inactive,
CCOP(=S)(OCC)Oc1cc(C)nc(C(C)C)n1,inactive,
CCCCSP(=O)(SCCCC)SCCCC,inactive,
CCOP(=S)(OCC)SCCSCC,inactive,
C#CCC1=C(C)C(OC(=O)C2C(C=C(C)C)C2(C)C)CC1=O (stereo not drawn),,86.7 µM (active)

Compound,outcome,AC50
CCOC(=O)CC(SP(=O)(OC)OC)C(=O)OCC (stereo not drawn),inactive,
CON=C(C(=O)OC)c1ccccc1CON=C(C)c1cccc(C(F)(F)F)c1,,1.25 µM (active)
CCOP(=S)(OCC)Oc1ccc([N+](=O)[O-])cc1,inactive,89.3 µM (active)
Cc1cc(C2CC2)nc(Nc2ccccc2)n1,inactive,
C[Si](Cn1cncn1)(c1ccc(F)cc1)c1ccc(F)cc1,inactive,
CCC(CC)Nc1c([N+](=O)[O-])cc(C)c(C)c1[N+](=O)[O-],inactive,
O=c1ccc(=O)[nH][nH]1,inactive,
CCCSP(=O)(OCC)Oc1ccc(Br)cc1Cl (stereo not drawn),inactive,
CC1(C(=O)Nc2ccc(O)c(Cl)c2Cl)CCCCC1,inactive,
CNC(=O)ON=C(SC)C(=O)N(C)C,inactive,
Nc1nc(N)nc(NC2CC2)n1,inactive,
CSC1=N[C@@](C)(c2ccccc2)C(=O)N1Nc1ccccc1,inactive,
CC[C@H](C)[C@H]1O[C@]2(C=C[C@@H]1C)C[C@@H]1C[C@@H](C/C=C(\C)[C@@H](O[C@H]3C[C@H](OC)[C@@H](O[C@H]4C[C@H](OC)[C@@H](NC)[C@H](C)O4)[C@H](C)O3)[C@@H](C)/C=C/C=C3\CO[C@@H]4[C@H](O)C(C)=C[C@@H](C(=O)O1)[C@]34O)O2,,59.1 µM (active)
N#CSCSC#N,,19 µM (active) and 15.5 µM (active)
COP(=O)(NC(C)=O)SC (stereo not drawn),inactive,
CCCOCC(=Nc1ccc(Cl)cc1C(F)(F)F)n1ccnc1,,39.9 µM (active)
C#CC(C)(C)NC(=O)c1cc(Cl)cc(Cl)c1,inactive,
